Assay outcomes (PubChem BioAssay)
The list is not random: actives were taken first. Their share in the collection is about 4%.
TWEAK Fn14 block: TWEAK-Fn14 signaling inhibition. TWEAK-stimulated Fn14 reporter cells, luciferase luminescence, 8 h. inhibition, % at 10 µM. actives 2% (n = 360,000); in the data active = inhibition above about 50%
TROY signal inh: blocks TROY-dependent signaling in reporter cells; Q293 LMP1-TROYcd NF-kB luciferase reporter, 4 h; inhibition, % at 10 µM; actives 0.98% (n = 360,000); AID 1347056;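 active = compounds whose plate-normalised and pattern-corrected inhibition of the luciferase reporter signal at the single screening dose is 50% or more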
CF NFkB inh: inhibitors of cystic fibrosis induced NF-kB. KKLEB NF-kB-GFP reporter, PAF-induced, GFP fluorescence overnight. AID 588850. actives 0.86% (n = 360,000). inhibition, % at 5 µM;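 active = at least 50% inhibition at 5 µM, scaled per plate between neutral and stimulator controls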;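 also: PAF is a Pseudomonas aeruginosa culture filtrate used as stimulus; plate controls were PAF-stimulated DMSO wells for no effect and unstimulated DMSO wells for full effect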
Peg3 prom inh: inhibitors of Peg3 promoter. HeLa PEG-Prom luciferase reporter, luminescence, overnight. inhibition, % at 20 µM. actives 1.7% (n = 360,000);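 active = inhibition of at least 50% at 20 µM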
HIF-2a block: HIF-2a inhibition; 786-0 RCC cells HIF-2a reporter, luciferase luminescence, overnight; inhibition, % at 18.8 µM; actives 0.72% (n = 360,000);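 active = inhibition of the luminescence signal of 40% or more relative to plate controls, in a single-dose primary screen at 18.75 µM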
KKLEB tox: reduces viability of KKLEB cystic fibrosis airway cells. KKLEB CF airway cells viability, ATPlite luminescence, overnight; hits give low values; cells stimulated with P. aeruginosa culture filtrate. activity change (cytotoxicity), % at 5 µM. actives 0.36% (n = 360,000). AID 602141;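 active = corrected activity change at or below -50% at 5 µM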
CF NFkB inh conf: CF NF-kB inhibition confirmation, single concentration; actives 64% (n = 1,300); KKLEB CF airway cells, PAF-induced NF-kB-GFP fluorescence, overnight; shares compounds with CF NFkB inh; inhibition, % at 5 µM; in the data active = inhibition above about 40%;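 also: stimulus PAF is a Pseudomonas aeruginosa filtrate and not platelet activating factor; plate controls were DMSO wells with stimulus for no effect and unstimulated DMSO wells for full effect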
The depositor's hits bear a star; . = no result shown; ! = repeats disagree.

SMILES	TWEAK Fn14 block	TROY signal inh	CF NFkB inh	Peg3 prom inh	HIF-2a block	KKLEB tox	CF NFkB inh conf
O=C(Nc1cccnc1)c1cc(-c2ccccc2)on1	19	-13	-9	-10	-132	6	.
CCC(C(=O)OCC(=O)C1(O)CCC2C3CCC4=CC(=O)CCC4(C)C3C(O)CC21C)C(C)C (stereo not drawn)	30	37	56*	29	0	5	10
COC(=O)[C@H](Cc1ccccc1)NC(=O)N1CCC(C)CC1	-10	-40	5	-74	-7	10	.
COc1ccc(-c2cn[nH]c2C)cc1	-17	17	53*	-2	8	-18	11
COc1ccc(N=Cc2cc3c(cc2O)OC(N)=C(C#N)C3c2ccccc2)cc1 (stereo not drawn)	15	-7	56*	20	39	14	85*
Cc1nc2sc(C(N)=O)c(N)c2c(C)c1CC(=O)c1ccccc1	19	18	59*	-110	-44	-6	75*
Cc1nc(C(F)(F)F)ccc1C(=O)N1CCC1(C)C(=O)NS(=O)(=O)c1cccc(F)c1 (stereo not drawn)	-9	12	21	2	8	-10	.
COc1ccc(NC(=O)COC(=O)c2c(NC(C)=O)sc(C)c2C)cc1	-28	-52	56*	4	-9	-45	24
COCCCNC(=O)c1c(N)n(-c2ccccc2)c2nc3ccccc3nc12	-1	-1	11	27	13	-4	.
COc1ccc(OC)c(-c2cc(C(=O)Nc3ccccc3C(N)=O)c3ccccc3n2)c1	21	-40	80*	54*	13	-19	24
CCn1c(Oc2ccccc2F)nc2c1c(=O)n(C)c(=O)n2C	73*	30	56*	-2	21	-4	83*
S=C1c2ccccc2CN1c1ccccc1	-22	-52	-10	-125	-146	12	.
CC1Cc2ccccc2N1C(=O)CN1CCN(S(=O)(=O)c2cccs2)CC1 (stereo not drawn)	4	3	6	-4	8	4	.
CCN(CC)S(=O)(=O)c1cccc(C(=O)NN2Cc3ccccc3C2=N)c1	2	-1	-4	-5	14	8	.
Cc1nc([N+](=O)[O-])c(Br)n1CC(=O)c1ccccc1	37	20	31	11	31	-8	.
Cc1cccc(NC(=O)c2cc(-c3ccc(C)s3)nc3ccccc23)n1	21	8	74*	46	-62	-7	76*
COc1cccc(NC(=O)CN(C)CC(=O)Nc2ccc(C)c([N+](=O)[O-])c2)c1	39	24	66*	8	2	0	76*
Clc1cccc(Cl)c1/C=N/Nc1c(Cl)cncc1Cl	6	-17	-2	24	8	1	.
CS(=O)(=O)N(CC(=O)NCCc1ccccc1)c1cccc([N+](=O)[O-])c1	-5	-2	-8	-26	-33	-2	.
Cc1c(O)ccc2c(-c3ccccc3)cc(=O)oc12	44	45	75*	15	6	20	95*
COc1ccc2[nH]c(C(=O)N/N=C/c3ccccc3OC)cc2c1	21	-9	1	22	-34	-6	.
Cc1oc(-c2ccccc2Cl)nc1CS(=O)CC(=O)NCCc1ccccc1 (stereo not drawn)	-2	4	18	-19	-19	-14	.
CC(=O)Oc1ccc(-c2cccc(C(=O)OCC(=O)Nc3ccccc3Oc3ccccc3)c2)cc1	19	-6	12	22	-2	16	.
COC(=O)CSc1nnc(NC(=O)c2ccc3c(c2)OCO3)s1	23	-7	7	-23	-117	10	.
C=CCn1cc(C(=O)OC)c(=O)c2cc(S(=O)(=O)N3CCC(C)CC3)ccc21	-10	9	-1	30	26	-4	.
SMILES	TWEAK Fn14 block	TROY signal inh	CF NFkB inh	Peg3 prom inh	HIF-2a block	KKLEB tox	CF NFkB inh conf
Oc1ccc(-c2csc(Nc3ccc4c(c3)OCO4)n2)c(O)c1	15	-22	-41	-316	-311	2	.
CC1CC2OC(=O)C3(C)CCCC(C)(C23)C1(O)CCc1ccoc1 (stereo not drawn)	-22	-16	-6	-8	-5	-2	.
CCC(C)(C(=O)NC1CCCC1)N(C(=O)CC1NC(=O)NC1=O)c1ccc(C)cc1 (stereo not drawn)	-8	7	-15	8	6	1	.
c1ccc(CNc2ncnc3ccccc23)cc1	52*!	28	50*!	7	4	-12	41*
COc1cccc(-c2ccc3ncnc(NCc4cccc(C)c4)c3c2)c1	63*	50*	69*	19	24	-8	62*
O=C(NCc1ccco1)c1ccc2c(=O)n(CC3CCCO3)c(=S)[nH]c2c1 (stereo not drawn)	0	-1	3	-4	-9	-6	.
O=C(O)c1ccc(S(=O)(=O)NN=Cc2c[nH]c3ccccc23)cc1	-5	-10	12	1	11	-18	.
O=[N+]([O-])c1ccc2ncnc(N3CCN(Cc4ccc5c(c4)OCO5)CC3)c2c1	78*	46	68*	12	11	10	85*
O=c1cc(-c2ccc([N+](=O)[O-])cc2)c2ccc(O)cc2o1	-13	21	53*	49	11	14	25
O=C(OC1CCOC1=O)c1ccccc1C(=O)c1ccc(Cl)c([N+](=O)[O-])c1 (stereo not drawn)	66*	23	72*	-2	-8	-12	52*
O=C(COc1ccccc1)NCCn1ccc2ccccc21	-29	23	-10	6	-30	4	.
O=C(Nc1ccc([N+](=O)[O-])cc1)Nc1ccc(Cl)cc1F	4	26	52*	-51	-112	-31	46*
O=[N+]([O-])c1ccc(Sc2n[nH]c(-c3ccncc3)n2)nc1	-3	2	-18	1	8	3	.
Cc1ccccc1Nc1nc(N)nc(CSc2nc3ccccc3c(=O)n2CCCO)n1	1	-7	2	19	6	-11	.
O=C(O)CCc1ccc(-c2ccc(F)cc2)n1NC(=O)c1ccco1	-13	-4	-15	-11	10	6	.
S=c1sc2c(Cl)ncnc2n1-c1ccccc1	43	30	78*	112*	84*	-28	25
O=C(N/N=C/C(Cl)=C/c1ccc([N+](=O)[O-])cc1)C(=O)Nc1ccccc1C(=O)O	-2	12	-13	14	3	7	.
O=C1CC(=O)OC(c2ccc([N+](=O)[O-])cc2)O1	102*	10	90*	103*	86*	-22	111*
CCOC(=O)c1c(C)[nH]c(C)c1C(=O)CSc1nc2ccccc2c(=O)n1-c1ccc(CC)cc1	50*	14	56*	44	-11	-19	37
